Bioassay records as filed in PubChem.
Tau ThT inhib – blocks human tau fibril formation measured by thioflavin T | P10636 | recombinant tau K18 P301L, heparin-induced fibrillization, ThT fluorescence | Potency, µM (titrated, usually from 57.4 µM), most hits filed as inhibitors | hit rate 2.1% among 270,000; also: nearly all actives have a fitted effect of over 55% in size
Target sequence (P10636 561-689 P618L limits assumed): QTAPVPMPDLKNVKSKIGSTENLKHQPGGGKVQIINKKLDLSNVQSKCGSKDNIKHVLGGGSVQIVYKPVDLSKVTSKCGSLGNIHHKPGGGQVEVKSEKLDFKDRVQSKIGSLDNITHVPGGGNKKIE
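K18 P301L tau (15 uM + 0.24 uM Alexa 594-tagged), heparin 20 uM, NaOAc pH 7, 6 h 37 C; ThT 30 uM, 1 h RT, ex 450/em 510 nm.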
TR SRC2 fluor cs – counter-screen for TRb-SRC2 inhibitors: fluorescence interference | TRb/SRC2 Texas Red total fluorescence interference | Potency, µM (titrated, usually from 106 µM) | hit rate 0.29% among 280,000 | AID 1479; active = well fitted curve in either direction with a large enough effect; inconclusive = small, poorly fitted or top-dose-only effect
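Human TRb ligand-binding domain at 0.6 uM with 20 nM Texas Red SRC2 peptide in Tris buffer containing 1 uM T3 and 5% DMSO, incubated with compound 5 h at ambient temperature. Total fluorescence (555/632 nm) calculated as parallel + 2 × perpendicular.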
Tau fluor cs – counter-screen for tau fibril formation inhibitors. AID 1463. hit rate 0.93% among 280,000. Potency, µM (doses to about 57.7 µM). tau K18 P301L Alexa594 fluorescence, heparin fibrillization; also: nearly all actives have a fitted effect of over 55% in size
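Human tau K18 P301L (15 uM unlabeled, 0.24 uM Alexa 594-labeled) in 100 mM sodium acetate pH 7 with 20 uM heparin, 6 hr at 37 C. ThT 30 uM added, 1 hr ambient; Alexa 594 FP and total fluorescence read at 555/632 nm.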
TRb SRC2 PPI – TRbeta-SRC2 interaction inhibition | P10828 | hit rate 0.065% among 280,000 | Potency, µM (series often up to 106 µM), hits mostly inhibitors | TRbeta-SRC2 peptide binding, fluorescence polarization; receptor liganded with 1 µM T3 | AID 1469; also: nearly all actives have a fitted effect of over 50% in size
Target sequence (P10828 whole entry, looked up): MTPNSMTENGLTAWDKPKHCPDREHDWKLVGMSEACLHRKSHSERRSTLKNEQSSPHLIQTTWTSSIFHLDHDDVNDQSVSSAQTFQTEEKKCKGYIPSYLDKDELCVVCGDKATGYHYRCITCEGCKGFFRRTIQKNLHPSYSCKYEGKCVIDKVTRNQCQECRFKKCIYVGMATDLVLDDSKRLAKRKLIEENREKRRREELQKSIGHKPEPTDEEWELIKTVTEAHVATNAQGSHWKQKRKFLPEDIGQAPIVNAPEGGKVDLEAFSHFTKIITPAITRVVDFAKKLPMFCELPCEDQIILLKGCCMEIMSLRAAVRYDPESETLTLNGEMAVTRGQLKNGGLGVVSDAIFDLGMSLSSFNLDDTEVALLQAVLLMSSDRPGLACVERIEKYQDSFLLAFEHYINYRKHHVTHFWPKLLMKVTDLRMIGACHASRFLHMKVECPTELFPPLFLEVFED
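Assay buffer: 20 mM Tris-HCl, 100 mM NaCl, 10% glycerol, 1 mM EDTA, 0.01% NP-40, 1 mM DTT, 1 uM T3, 5% DMSO; TRb LBD 0.6 uM, Texas Red SRC2 20 nM; FP after 5 hr.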
Tau FP inhib – inhibitors of human tau fibril formation. Potency, µM (top dose mostly 57.7 µM), actives largely listed as inhibitors. hit rate 0.39% among 280,000. K18 P301L tau heparin fibrillization, Alexa594 FP, 6 h. P10636; also: nearly all actives have a fitted effect of over 55% in size
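K18 P301L tau (15 uM unlabeled/0.24 uM Alexa 594-labeled, final) + compound + heparin 20 uM final; 100 mM NaOAc pH 7; 6 hr 37 C; ThT 30 uM final added, 1 hr RT; FP ex 555/em 632 nm.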
A number is an active result; n = inactive; u = inconclusive; x = no result shown; ! = repeats disagree; [ ] = remark or other dose. A selection: hits, their analogues and other compounds. The true share with any hit is near 3.1%. Unless noted, calls follow the shape of the dose curve; as a rule, active = well fitted curve in the direction sought with a large enough effect; inconclusive = small, poorly fitted or top-dose-only effect, or another doubt; inactive = no such curve, though single readings can be large; an effect the other way counts as inactive or inconclusive.

SMILES | Tau ThT inhib | TR SRC2 fluor cs | Tau fluor cs | TRb SRC2 PPI | Tau FP inhib
COC(=O)C1=C(C)NC(=O)/C1=C\c1cc(C)n(-c2ccccc2)c1C | 13µM | n | u | n | n
O=C(Nc1ccc(N2CCN(c3ncccc3C(F)(F)F)CC2)nc1)c1cccs1 | 7.94µM | n | 12.6µM[quencher] | n | n
CCOc1ccccc1-n1c(N)c(C(=O)OC)c2nc3ccccc3nc21 | n | n | n | n | n
Cc1cccc(N2CC(C)Cn3c2nc2c3c(=O)n(CC(=O)O)c(=O)n2C)c1 (configuration not stated) | n | 10µM[quencher] | n | n | n
COc1ccc2c(c1)c1ncnc(N3CCN(Cc4ccc5c(c4)OCO5)CC3)c1n2C | n | n | n | n | n
COC(=O)c1c(NC(=O)/C=C/c2ccc(OC)cc2)sc2c1CCC2 | n | n | n | n | n
CC1CCc2c(cc(-c3ccccc3)n2-c2ccc(C(=O)NC(C)C)cc2)C1 (configuration not stated) | u | n | u | n | 11.2µM
COC(=O)CSc1ccc(S(=O)(=O)N2CCCCCC2)cc1[N+](=O)[O-] | n | n | n | n | n
COc1cccc(-c2cnc(NCc3cc(Cl)ccc3O)n2C)c1 | u | n | 20µM[quencher] | n | n
O=C(O)c1ccc(N/N=C/c2ccc(-c3ccc(Cl)cc3Cl)o2)cc1 | u | n | u | n | n
CCOC(=O)C1=C(N)n2c(s/c(=C/c3ccco3)c2=O)=C(C(=O)OC)C1c1ccco1 (configuration not stated) | 14µM | n | n | n | n
CCOC(=O)c1c(NC(=O)Cc2coc3cc(C)ccc23)sc2c1CCCC2 | u | 0.1µM[quencher] | n | u | n
Cc1cccc2cc3c(N)c(C#N)sc3nc12 | 13µM | n | u | n | u
O=C(Nc1cccc(-c2csc(Nc3cccc(C(F)(F)F)c3)n2)c1)c1ccccc1 | u | n | 8.9µM[quencher] | n | n
CC(C)(C)NC(=O)C(c1cccs1)N(C(=O)c1csnn1)c1ccccc1F (configuration not stated) | n | n | n | n | n
O=C(Cc1ccc(Cl)cc1Cl)Nc1cccc(S(=O)(=O)Nc2ccccc2F)c1 | u | n | n | n | 28.2µM
Cc1ccc(OC(=O)c2cc(-c3ccc4c(c3)OCCO4)on2)cc1C | u | n | n | n | n
CS(=O)(=O)CCC(C(=O)Nc1cccc(C(F)(F)F)c1)N1Cc2ccccc2C1=O (configuration not stated) | n | 25µM[quencher] | n | n | n
CCOC(=O)C1=C(C)N=c2s/c(=C/c3ccco3)c(=O)n2C1c1cccc(OC)c1 (configuration not stated) | 14µM | n | n | n | u
O=C(c1ccccc1)c1ccc2nc(Nc3cc(Cl)ccc3O)c3nncn3c2c1 | n | n | 18µM[quencher] | n | u
CCOc1cc(C=C(C(=O)OC)C(=O)OC)ccc1OCc1ccc([N+](=O)[O-])cc1 | 12.6µM | n | n | n | n
O=C(/C=C/c1ccccc1)Nc1cccc(S(=O)(=O)Nc2ccccc2F)c1 | u | n | u | n | u
CC1CCc2c(sc(NC(=O)CSc3ncnc4c3cnn4-c3ccccc3Cl)c2C#N)C1 (configuration not stated) | n | n | n | n | n
COc1cc(/C=N/NC(=O)Cn2ccc(C(F)(F)F)n2)cc(OC)c1OC | n | n | n | n | n
Cc1c2cnn(CC(=O)NCc3ccc(F)cc3)c(=O)c2c(C)n1Cc1ccccc1Cl | n | n | n | n | n
SMILES | Tau ThT inhib | TR SRC2 fluor cs | Tau fluor cs | TRb SRC2 PPI | Tau FP inhib
Nc1c(N=Nc2ccc(S(=O)(=O)CCOS(=O)(=O)O)cc2)c(S(=O)(=O)O)cc2cc(S(=O)(=O)O)c(N=Nc3ccc(S(=O)(=O)CCOS(=O)(=O)O)cc3)c(O)c12 | x | 45µM[quencher] | x | n | x
NC(=O)COC(=O)c1cc([N+](=O)[O-])ccc1NCCO | n | n | n | n | n
O=C(/C=C/c1ccc2c(c1)OCO2)c1ccccn1 | 14µM | n | n | n | n
Clc1ccc(-c2nc3cnccn3c2Nc2ccc3c(c2)OCO3)cc1 | u | n | 14µM[quencher] | n | u
Cc1ccc(-c2cc3ncc(C(=O)c4cc(Cl)c(C)cc4O)cn3n2)cc1 | n | n | n | n | u
Cc1ccccc1N=Cc1cc2c(cc1[N+](=O)[O-])OCO2 | n | n | n | n | n
Cc1cc(-c2ccccc2)nc(-c2ccccc2)c1C | 3.16µM | n | n | n | n
Cc1ccc(C)c(CSC2=NC(C)(C)Nc3ccccc32)c1 | u | n | 11µM[quencher] | n | n
C/C=C/C=C/CCCCCCCO | x | n | x | n | x
CCCn1c(=N)n(CC(=O)OCC)c2ccccc21 | n | n | n | n | n
Cc1cccc(CSc2nc3c(cc2C#N)CCC3)c1 | n | n | n | n | n
CCOC(=O)c1[nH]c2ccccc2c1NC(=O)c1ccccc1OCC | u | n | 14.1µM[quencher] | n | n
Cc1ccc(C(=O)NCC(c2ccc3c(c2)OCO3)N2CCOCC2)cc1C (configuration not stated) | n | n | n | n | n
CC1CC1C(=O)OCC(=O)Nc1ccc(N=Nc2ccccc2)cc1 (configuration not stated) | 7.9µM | n | u | n | u
CCCCN(CCCNC(=O)c1cc(Nc2ccc(OC)c(OC)c2)nc2ccccc12)Cc1ccccc1 | u | n | 12.6µM[quencher] | n | n
COc1ccc2[nH]cc(CCNc3nc(-c4ccoc4)nc4ccccc34)c2c1 | u | n | 32µM[quencher] | n | u
O=C(NNC(=O)c1cc2cc(Br)ccc2oc1=O)c1ccc(O)cc1O | 8.91µM | n | u | n | n
O=C(O)CCN1C(=O)/C(=C\c2ccc(-c3nc4ccccc4s3)o2)SC1=S | 2µM | n | n | n | n
COc1ccc(CNC(=O)CCCCCn2c(=O)[nH]c3ccccc3c2=O)cc1 | n | n | n | n | n
CC(C)Sc1ncc(Cl)c(C(=O)N(Cc2ccc(N(C)C)cc2)C2CCS(=O)(=O)C2)n1 (configuration not stated) | n | n | n | n | n
CCOC(=O)C1=C(CN2CCN(c3ccc(OC)cc3)CC2)NC(=O)NC1c1ccc(OC)cc1 (configuration not stated) | n | 100µM[quencher] | n | n | n
CN(C1=C(N2CCOCC2)C(=O)c2ccccc2C1=O)c1ccccc1 | u | n | u | n | n
Cc1cc(C)c2c(=O)n(CC(=O)Nc3ccc(Cl)cc3)sc2n1 | x | n | n | n | u
CCC1=C2CC[C@H]3C(=O)N(CC)C(=O)[C@H]3[C@H]2[C@@]2(C)C(=O)N(CC(=O)OC)C(=O)N2C1=O | n | n | n | n | n
CC(C)N1CCc2c(sc(NC(=S)NC(=O)c3ccccc3)c2C#N)C1 | u | n | u | n | n
CCN(CCCNC(=O)c1cc2cc3ccc(C)cc3nc2s1)c1ccccc1 | u | n | u | n | u
O=[N+]([O-])c1cccc(C2Nc3cccc4cccc(c34)N2)c1 | u | n | u | n | n
